Measured values: PubChem BioAssay (NCATS)
Inconclusive results are not listed. Entries that show only a call come without a potency. Unmarked numbers belong to inactive results. Activity calls are given as the source filed them. Calls come from the whole dose curve; as a rule, active = well fitted inhibition curve with a large enough effect; inconclusive = small, poorly fitted or top-dose-only effect; inactive = flat fitted curve, though single readings scatter.
Potency is the fitted concentration of half-maximal effect.

Assay: P-glycoprotein substrates identified in KB-8-5-11 adenocarcinoma cell line, qHTS therapeutic library screen (AID 1346987); note: nearly all actives have a fitted effect of over 65% in size
Details: KB-8-5-11 (P-gp overexpressing) viability, CellTiter-Glo, 72 h; series mostly up to 44.5 µM
Method in brief: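 Steps: plate 500 KB-8-5-11 cells/well in DMEM + 10% FCS (colchicine removed); pin compounds in dose-response; incubate 72 h, 37 degree C, 5% CO2; add CellTiter-Glo, 5 min; read luminescence.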
In the case of CNC(C)C(=O)NC(C(=O)N1CCCC1C(=O)Nc1snnc1-c1ccccc1)C1CCCCC1 (stereo not drawn), the Potency is reported as “inactive”. For COc1ccc(S(=O)(=O)n2cnc3cc(C)c(C)cc32)cc1, the Potency was “inactive”. With C[C@@]12C(=O)N(c3ccc(C(=O)Nc4cccc5cccnc45)cc3)C(=O)[C@@H]1[C@@H]1C=C[C@H]2C1 the Potency was “inactive”. For CN(C)C(=O)COC(=O)c1cc(-c2ccc(C3CCNCC3)cc2)c2ccc(-c3ccc(C(F)(F)F)cc3)cc2c1, the Potency was 18.4 µM (active). For OC1(CN2CCC(COc3noc4cccc(O[C@@H]5CCOC5)c34)CC2)CCOCC1, the Potency was “inactive”. In the case of O=C(Nc1ccc2[nH]nc(-c3ccncc3)c2c1)[C@@H]1CCN(CC(=O)N2CCN(c3ccc(-c4ncccn4)cc3)CC2)C1, the Potency is reported as “inactive”. For O=C(c1ccccn1)N(Cc1cccs1)C1(C(=O)NC2CCCCC2)CCCCC1, the Potency was “inactive”. In the case of O=C(NCCO)c1cccc(-c2cc(Nc3ccc(OC(F)(F)F)cc3)ncn2)c1, the Potency is reported as “inactive”. With CCCCC1CCC(c2nc(-c3ccncc3)no2)CC1 (stereo not drawn) the Potency was “inactive”. For CCC(C(C)O)n1ncn(-c2ccc(N3CCN(c4ccc(OCC5COC(Cn6cncn6)(c6ccc(F)cc6F)C5)cc4)CC3)cc2)c1=O (stereo not drawn), the Potency was 18.4 µM (active). In the case of COc1cc2c(cc1OCCCN1CCCC1)N=C(N)C21CCC1, the Potency is reported as “inactive”. With C=CC1(C)CC(O)C(C(=C)C(=O)OC)C(O)C1C(=C)CO (stereo not drawn) the Potency was “inactive”. With C=CC(C)(O)CC/C=C(/C)COC(=O)C(C)C1CCC(C)(C=C)O1 (stereo not drawn) the Potency was “inactive”. For CC(C)(C)[C@H](NC(=O)c1ccc(N)c(Cl)c1)C(=O)N1CCC[C@H]1C(=O)N[C@H](C#N)CC(=O)O, the Potency was “inactive”. In the case of CS/C=C/C(=O)O[C@@H]1CCC2=CC(=O)C(=C(C)C)C[C@]2(C)[C@H]1C, the Potency is reported as “inactive”. For CC[C@@H](C)[C@@H]1OC2(C=C[C@H]1C)C[C@@H]1C[C@H](C/C=C(\C)[C@H](O[C@H]3C[C@H](OC)[C@H](O[C@H]4C[C@H](OC)[C@H](NC(C)=O)[C@H](C)O4)[C@H](C)O3)[C@H](C)/C=C/C=C3\CO[C@H]4[C@H](O)C(C)=C[C@@H](C(=O)O1)[C@@]34O)O2 (stereo partly drawn), the Potency was 10.1 µM (active). In the case of CC1=CC2/C=C(\C)CCC(O)C(=O)C(O)CC(=O)C23C(=O)NC(CC(C)C)C3C1C (stereo not drawn), the Potency is reported as “inactive”. In the case of C/C=C(\C)[C@@H]1C(C)=C[C@@H]2[C@H]([C@@H]1/C=C/C=C/C(=O)O)[C@@H](C)CC[C@@H]2O, the Potency is reported as 11.4 µM (active). With C=C1C(=O)OC[C@@H]1C/C=C(\C)CC1CC(C)C(=O)O1 (stereo partly drawn) the Potency was “inactive”. For COC1=CC(=O)O/C1=C(/OC)[C@@H]1O[C@H]1c1ccccc1, the Potency was “inactive”. With CN1CCN(c2ccc(OC(F)(F)F)c(Nc3ncc4c(n3)-c3c(c(C(N)=O)nn3CCO)CC4)c2)CC1 the Potency was 0.517 µM (active). With Nc1ncnc2c1nc(Cl)n2C1OC2COP(=O)(O)OC2C1O (stereo not drawn) the Potency was 1.46 µM (active). For COc1cccc(OCCCN)c1-c1cc(Nc2cnc(C#N)cn2)n[nH]1, the Potency was 1.3 µM (active). In the case of Cc1cc(NC(=O)c2cccc(NC(=O)/C=C/CN(C)C)c2)ccc1Nc1nccc(-c2cccnc2)n1, the Potency is reported as “inactive”. With Cn1ncc(Cl)c1-c1cc(C(=O)NC(CN)Cc2ccc(F)c(F)c2)oc1Cl (stereo not drawn) the Potency was 14.6 µM (active). For Nc1nc2c(cnn2CCCc2ccc(O)cc2)c2nc(-c3ccco3)nn12, the Potency was “inactive”. In the case of O=[N+]([O-])c1cn2c(n1)OC[C@@H](OCc1ccc(-c3ccc(OC(F)(F)F)cc3)nc1)C2, the Potency is reported as “inactive”. CC(=O)OC1CC(C)(C(=O)O)CC2C3=CC(=O)C4C5(C)CCC(OC6OC(C(=O)O)C(O)C(O)C6OC6OC(C(=O)O)C(O)C(O)C6O)C(C)(C)C5CCC4(C)C3(C)CCC12C (stereo not drawn) gave an activity change, negative = cytotoxicity of 0.92% [at 9.29 µM]. In the case of CCC(C)/C=C(C)/C=C/C1=CC2=CC(=O)C3(C)OC(C)(O)C(C(=O)OC)C3C2=CO1 (stereo not drawn), the Potency is reported as “inactive”. For NS(=O)(=O)c1ccc(N2CCN(CC[C@@H]3OCCc4ccccc43)CC2)cc1, the Potency was “inactive”. For CC/C=C\CC1C(=O)C=CC1(CCCCC1CCC(=O)O1)OC(C)=O (stereo not drawn), the Potency was “inactive”. For Cc1ccc(N2CCN(CCC3NC(=O)c4ccccc43)CC2)cc1C (stereo not drawn), the Potency was “inactive”. In the case of C/C=C/C=C/C(=O)O[C@@H]1C=C2COC(=O)[C@]2(O)[C@@]2(C)CCCC(C)(C)[C@H]12, the Potency is reported as “inactive”. In the case of CCCC(Nc1nc(-c2ccc(NC(=O)NCC)c(OC)c2)ncc1C)c1cccnc1 (stereo not drawn), the Potency is reported as 1.16 µM (active). With CC1(C)CC[C@]2(C(=O)O)CC[C@]3(C)C(=CCC4[C@@]5(C)C[C@@H](O)[C@H](O)C(CO)(CO)C5CC[C@]43C)C2[C@@H]1O (stereo partly drawn) the Potency was 7.96 µM (active). In the case of CN(C)CCN(Cc1ccc(-c2ccc(CNCCc3ccccc3)cc2)cc1)C(=O)CCC1CCCC1, the Potency is reported as 4.11 µM (active). For CCN1CCN(Cc2ccc(NC(=O)c3ccc(C)c(Oc4ncnc5[nH]c(C)cc45)c3)cc2C(F)(F)F)CC1, the Potency was 20.6 µM (active). In the case of CO[C@@H]1CC(OC2CCC3(C)C(CCC45CCC(C6=CC(=O)OC6)C(C)(CCC43)C5=O)C2)O[C@H](C)[C@@H]1O[C@@H]1O[C@H](CO[C@@H]2O[C@H](CO)[C@@H](O)[C@H](O)[C@H]2O)[C@@H](O)[C@H](O)[C@H]1O (stereo partly drawn), the Potency is reported as 4.37 µM (active).
